# Compound activity: PubChem, several laboratories
# CYP2C19 activ: activators of human cytochrome P450 2C19 | P33261 | recombinant CYP2C19, luciferin-H EGE luminescence; hits give high values; 0 = fully inhibited enzyme, 1 = untreated enzyme | activation factor at 5 µM | 96,000 tested, under 10 active;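 active = activation factor of at least 2 at 5 µM in the primary screen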
# CYP2C19 inh: inhibitors of human CYP2C19; P33261; CYP2C19 Supersomes, luciferin-H EGE luminescence, 30 min; inhibition, % at 5 µM; 21% of 96,000 active; AID 778;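 active = CYP2C19 inhibition above a set limit at 5 µM in the primary screen, cut at about 50% in these data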
# CYP2C9 inhib: human CYP2C9 inhibition; CYP2C9 Supersomes, luciferin-H conversion, luminescence; inhibition, % at 5 µM; 20% of 96,000 active;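 active = blocking of liver enzyme CYP2C9 beyond about 50% at 5 µM, limit read from the data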
# Target sequence (P11712 whole entry, looked up): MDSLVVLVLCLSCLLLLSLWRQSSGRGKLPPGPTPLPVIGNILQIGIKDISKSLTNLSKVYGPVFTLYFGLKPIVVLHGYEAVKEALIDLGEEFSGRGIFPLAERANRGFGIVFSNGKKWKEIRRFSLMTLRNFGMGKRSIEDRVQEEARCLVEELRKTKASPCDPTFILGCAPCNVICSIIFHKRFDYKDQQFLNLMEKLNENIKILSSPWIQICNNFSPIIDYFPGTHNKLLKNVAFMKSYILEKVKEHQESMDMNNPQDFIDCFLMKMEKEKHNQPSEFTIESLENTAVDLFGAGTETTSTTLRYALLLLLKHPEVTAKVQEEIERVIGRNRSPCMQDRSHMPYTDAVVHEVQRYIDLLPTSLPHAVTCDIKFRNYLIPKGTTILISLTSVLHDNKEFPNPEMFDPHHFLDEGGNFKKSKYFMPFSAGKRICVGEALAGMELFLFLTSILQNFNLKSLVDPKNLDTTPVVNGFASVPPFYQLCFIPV
# CYP2C9 act: CYP2C9 (human) activation. recombinant CYP2C9, luciferin-H conversion, luminescence; hits give high values; factor 1 = untreated enzyme, 0 = blocked. activation factor at 5 µM. P11712. AID 1024. 1.4% of 96,000 active;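 active = activation factor of 2 or more for CYP2C9 at a 5 µM dose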
# Measles CPE: protection of cells from measles virus; Measles virus-infected cells, CPE protection, absorbance; 1.5% of 140,000 active; protection (pct of control), % at 4 µM; AID 841; in the data active = protection mostly above about 24%, no sharp cut-off; inactive = mostly below about 26%
# Numbers stand for hits; - = inactive; . = no result shown. An excerpt weighted towards active compounds, which were near 22% of everything screened.
SMILES,CYP2C19 activ,CYP2C19 inh,CYP2C9 inhib,CYP2C9 act,Measles CPE
COc1cccc(NC(=O)Cn2c(=O)n(CCCC(=O)NCc3ccco3)c(=O)c3ccccc32)c1,-,-,-,-,-
CN(C)c1nc(NCc2ccccc2)nc(SCC(=O)Nc2ccc(Cl)c(Cl)c2)n1,-,-,86,-,-
O=C(COC(=O)c1cccnc1Nc1cccc(C(F)(F)F)c1)NCc1ccc2c(c1)OCO2,-,-,-,-,-
O=C(Cn1cc(C(=O)COc2ccccc2)c2ccccc21)NCc1ccco1,-,-,78.0,-,-
O=C(NC1CCCC1)C(c1cccs1)N(C(=O)c1ccco1)c1ccc2c(c1)OCCO2 (configuration not stated),-,80,78,-,-
CCCOC(=O)c1ccc(NC(=O)C2CCCO2)cc1 (configuration not stated),-,-,-,-,-
CC(C(=O)O)N1C(=O)CSc2ncccc21 (configuration not stated),-,-,-,-,-
COC(=O)c1c(NS(=O)(=O)c2ccc3ccccc3c2)sc2c1CCCC2,-,100,98,-,-
CCOc1ccc(C(=O)Nc2c3c(nn2-c2cccc(C)c2C)CS(=O)C3)cc1 (configuration not stated),-,-,-,-,-
COc1cccc(NC(=O)c2cccc(OC)c2OC)c1,-,81.0,-,-,-
CC1(C)CC(=O)c2c(oc3cc(O)c(O)cc23)C1,-,-,-,3.2,-
CNS(=O)(=O)c1cccc(C(=O)Nc2cccc(Cl)c2)c1,-,70,62,-,-
O=S(=O)(c1ccc(Br)cc1)n1c(Cc2ccccc2)nc2ccccc21,.,.,.,.,-
O=C(COC(=O)c1cc(-c2ccc(Cl)s2)nc2ccccc12)NCc1ccco1,-,-,-,-,-
Cc1ccc(NC(=O)C(C)N2C(=O)c3ccccc3C2=O)cc1 (configuration not stated),-,-,-,-,-
CCOC(=O)C1=C(CC)Nc2ccccc2N=C1NC(=O)Cn1cnc2ccccc2c1=O,-,-,-,-,-
Cc1ccc(C(=O)c2no[n+]([O-])c2C(=O)c2ccc(C)cc2)cc1,.,.,.,.,-
Cn1c(=O)cc(OCC(=O)NC2CCCCC2)c2ccccc21,-,62,-,-,-
N#Cc1ccc(-c2ccc3c(c2)OCO3)nc1SCC(=O)OCc1ccccc1,-,-,92,-,-
COc1cccc(CN2CCN(c3cccc(C(F)(F)F)c3)CC2)c1OC,.,.,.,.,-
Cc1ccc(OCC(=O)N2CCCCC2)c(Br)c1,-,85,-,-,-
Cn1c(C(=O)N2COCC2(C)C)cc2c(=O)n3ccccc3nc21,-,-,-,-,21.8
O=C(COc1ccc2c(c1)CCC2)NCc1ccc(Cl)cc1,.,.,.,.,-
Cc1cccc(C)c1-n1nnnc1C1(Nc2ccccc2)CCCCC1,-,61,61,-,-
c1cncc(-c2csc(NCc3ccco3)n2)c1,-,86,74,-,-
SMILES,CYP2C19 activ,CYP2C19 inh,CYP2C9 inhib,CYP2C9 act,Measles CPE
S=C(NCC1CCCO1)Nc1ccc(Cl)cc1Cl (configuration not stated),.,.,.,.,-
O=C(CNS(=O)(=O)c1ccc(Br)s1)N1CCCC1,-,64.1,-,-,-
Cc1cc(-c2ccccc2)nn1-c1nc2c(c(=O)[nH]c(=O)n2C)n1C,-,-,-,-,-
Nc1ccc(N2CCCCCC2)cc1,-,64,-,-,-
CCOC(=O)CN1N=C(/C=C/c2ccc(OC)cc2)CCC1=O,-,-,-,-,-
COc1cccc(C2C=C(c3cccs3)Nc3ncnn32)c1OC (configuration not stated),-,-,56.4,-,-
COc1ccc(N(CC(=O)Nc2cccc(C(=O)O)c2)S(=O)(=O)c2c(C)noc2C)cc1,-,-,68,-,-
CCC(C)[C@H](NC(=O)Nc1cccc(Br)c1)C(=O)OC (some centres not stated),.,.,.,.,-
CCNc1nc(C)nc2c1oc1ccccc12,-,-,-,-,-
COc1cc(NC(=O)C2CCCC2)c(OC)cc1Cl,-,65,-,-,-
Cc1cccc(N2CCN(S(=O)(=O)c3ccc(S(=O)(=O)N4CCCC4)cc3)CC2)c1C,-,-,-,-,-
CC(C)CC(=O)O/N=C1\C(=O)N(Cc2ccc(Cl)cc2)c2ccc([N+](=O)[O-])cc21,-,64.7,58.0,-,-
Brc1ccc2c(c1)CNc1c(ncnc1N1CCOCC1)O2,-,98.2,58.4,-,-
CCc1ccc(NS(=O)(=O)c2cc(OC)ccc2OC)cc1,-,54,68,-,-
CC1C(=O)C(C)C(c2cccs2)NC1c1cccs1 (configuration not stated),-,92.5,-,-,-
CC1(C)CC(=O)C2=C(C1)OC(N)=C(C#N)C21CCN(C(=O)OCc2ccccc2)CC1,-,-,-,-,-
Cc1ccc(C)c(-c2nn(-c3cc(N4CCN(CCO)CC4)ccc3[N+](=O)[O-])c(=O)c3ccccc23)c1,-,-,-,-,-
COc1ccc(C(=O)NCc2ccccc2)cc1Br,.,.,.,.,-
COc1ccc(C(=O)Nc2ccncc2)cc1OC,-,57,-,-,-
N#CCCn1cc(/C=N/NC(=O)c2ccncc2)c(-c2ccccc2)n1,-,53,68,-,-
CCn1c(SCC(=O)N2c3ccccc3Sc3ccccc32)nnc1-c1ccco1,-,89.1,83.2,-,-
O=c1[nH][nH]cc1C=Nc1ccccc1O,-,-,-,-,-
Cc1ccc(NC(=O)CCC(=O)NCCO)cc1,-,-,-,-,-
O=C(CCCCn1c(=O)c2ccccc2n(Cc2ccc(Cl)cc2)c1=O)NCc1ccco1,-,-,-,-,-
COc1ccccc1NC(=O)COC(=O)[C@@H]1CCCN1C(=O)c1cccs1,-,59,-,-,-
SMILES,CYP2C19 activ,CYP2C19 inh,CYP2C9 inhib,CYP2C9 act,Measles CPE
Cc1ccc(S(=O)(=O)N2CCN(C(=O)CN3CCOCC3)C2c2ccccc2)cc1 (configuration not stated),-,-,-,-,-
Cn1c(SCC(=O)c2ccccc2)nnc1-c1ccc(O)cc1,-,93,-,-,-
Cc1ccc(NC(=O)c2ccc(CSc3nnc(-c4ccncc4)n3C)cc2)cc1,-,-,66,-,-
CC(=NCCCn1ccnc1)C1=C(O)c2ccccc2C1=O,-,-,81,-,-
COc1ccc(OC)c(NS(=O)(=O)c2cc(OC)ccc2OC)c1,-,95.5,59.2,-,-
O=C(O)CCNS(=O)(=O)c1ccc(Oc2ccccc2)cc1,-,-,-,-,-
